Laboratory results published in ChEMBL document CHEMBL1857833, “Screening and optimization of specific chemical series against human African Trypanosomiasis (HAT)”.
About 390 (8.9%) of roughly 4,400 compounds showed an effect of 50% or more. The entries come from a sample that favours strong results as a whole.

tested on: Trypanosoma brucei; assay: DNDI: Inhibition of Human African Trypanosomiasis, SBRI 427, in vitro at 2 ug.mL-1; format: functional

Row | Structure (SMILES) | % inhibition [%]
1 | Cc1ccc2cccc(Oc3ccc(/C(=N/O)n4cccn4)cn3)c2n1 | 4
2 | Cc1ccc(Oc2ncccc2/C(=N/O)NCc2ccccc2)cc1 | 12
3 | Cc1ccc(/C(=N/O)NC2CC2)c(OCc2ccncc2)n1 | 19
4 | COc1cccc(-c2nc(CN3CCN(c4ccccc4OC)CC3)co2)c1 | -9
5 | CC(C)COc1ncccc1/C(=N/O)N(C)Cc1cccnc1 | -1
6 | O/N=C(\NC1CCCCC1)c1cccnc1OCC(F)(F)F | 71
7 | COc1ccc(-c2nc(CNCCCn3ccnc3)co2)cc1 | 6
8 | COc1cccc(CN/C(=N\O)c2ccc(Oc3ccc4oc5ccccc5c4c3)nc2)c1 | 16
9 | CC1CCc2ccccc2N1/C(=N\O)c1cccnc1Oc1ccc(-n2cncn2)cc1 (stereo unspecified) | 81
10 | Cc1cc(C)cc(CN/C(=N\O)c2ccnc(Oc3cccc4ccc(C)nc34)c2)c1 | 18
11 | COc1ccc(NCc2coc(-c3ccc(OC)cc3)n2)cc1 | 9
12 | CCOc1cccc(-c2nc(CNC(CC)c3ccccc3)co2)c1 (stereo unspecified) | 27
13 | Fc1cccc(-c2nc(CNc3cc[nH]n3)co2)c1 | 45
14 | CC1CCC(N/C(=N\O)c2ccc(Oc3cccc4ccccc34)nc2)CC1 (stereo unspecified) | 19
15 | CSc1ccc(Oc2nc(C)ccc2/C(=N/O)NC2CCC2)cc1 | 3
16 | Cc1ccc(/C(=N/O)Nc2ccc(C(C)C)cc2)c(Oc2cccc(F)c2)n1 | 16
17 | O/N=C(\NCC1CCCCC1)c1ccc(Oc2cccc3ccccc23)nc1 | 24
18 | COc1ccc(-c2nc(CNC(C)c3ccccc3)co2)cc1 (stereo unspecified) | 3
19 | COc1ccc(Oc2nc(C)ccc2/C(=N/O)NCc2ccccc2F)cc1 | -6
20 | CSc1ccc(Oc2cc(/C(=N/O)N3CC(C)CC(C)C3)ccn2)cc1 (stereo unspecified) | 18
21 | COc1cccc(-c2nc(Cn3nc(N)cc3C)co2)c1 | 18
22 | FC(F)(F)c1ccc(-c2nc(CN3CCC4(CC3)OCCO4)co2)cc1 | -8

Row | Structure (SMILES) | % inhibition [%]
23 | O/N=C(\NCCN1CCOCC1)c1cccnc1Oc1ccc2c(c1)CCCC2 | 8
24 | CC(C)c1ccc(COc2ncccc2/C(=N/O)NC2CCCC2)cc1 | 21
25 | c1ccc2c(-c3nc(CNCCCN4CCCC4)co3)cccc2c1 | 93
26 | COc1ccc(Oc2ncccc2/C(=N/O)NCC2CCCO2)cc1 (stereo unspecified) | -15
27 | Cc1ccccc1-c1nc(CN(C)Cc2ccco2)co1 | 2
28 | CCc1ccc(Oc2ncccc2/C(=N/O)n2ccnc2)cc1 | 3
29 | O/N=C(/c1ccc(Oc2cccc(F)c2)nc1)N1CCCCC1 | 5
30 | Cc1ccc(-c2nc(CNC(C)CC(C)C)co2)cc1 (stereo unspecified) | 4
31 | CN(CCCNCc1coc(-c2cccc(F)c2)n1)c1ccccc1 | 5
32 | COc1ccc(Oc2cc(/C(=N/O)NC3CCC3)ccn2)cc1 | 100
33 | CCOc1ccc(Oc2cc(/C(=N/O)NC3CCCC3)ccn2)cc1 | 53
34 | COc1ccc(-c2nc(CN3CCC(C)CC3)co2)cc1 | 12
35 | O/N=C(\NCc1c(F)cccc1F)c1cccnc1OC1CCC1 | 10
36 | CCc1ccc(Oc2ncccc2/C(=N/O)NCc2cccnc2)cc1 | 3
37 | C#CC1(NCc2coc(-c3cccc(F)c3)n2)CCCCC1 | 18
38 | COc1ccc(-c2nc(Cn3nc(N)cc3C)co2)cc1 | 25
39 | COc1ccc(Oc2nc(C)ccc2/C(=N/O)N2CCC=N2)cc1 | 8
40 | CCC(CC)N/C(=N\O)c1cccnc1OCc1ccccc1 | 94
41 | CC(C)N/C(=N\O)c1cccnc1OCC(C)(C)C | 100
42 | Cc1ccc(/C(=N/O)NCc2ccccc2)c(Oc2cccc(F)c2)n1 | 13
43 | Fc1ccc(-c2nc(CN3CCN(c4ccc(F)cc4)CC3)co2)cc1 | 52
44 | CCOc1ccccc1-c1nc(CN2CCCCC2)co1 | -1

Row | Structure (SMILES) | % inhibition [%]
45 | Cc1ccc(Oc2nc(C)ccc2/C(=N/O)NCc2ccccc2C)c(C)c1 | 43
46 | Fc1cccc(-c2nc(CN(Cc3ccccn3)Cc3ccccn3)co2)c1 | 4
47 | CN(C)CCCNCc1coc(-c2ccc(F)cc2)n1 | 73
48 | Brc1ccccc1-c1nc(CN(Cc2ccccn2)Cc2ccccn2)co1 | 9
49 | CC1CC(NCc2coc(-c3ccc(C(F)(F)F)cc3)n2)CC(C)(C)C1 (stereo unspecified) | 98
50 | O/N=C(\NC1CCCC1)c1ccnc(Oc2ccc(F)c(F)c2)c1 | 101
51 | COc1ccc(N2CCN(Cc3coc(-c4ccc(F)cc4)n3)CC2)cc1 | -1
52 | CCOc1ccccc1CN/C(=N\O)c1cccnc1OCC(C)C | 3
53 | Cc1cc(C)cc(CN/C(=N\O)c2cccnc2Oc2c(F)c(F)cc(F)c2F)c1 | -3
54 | CCN(Cc1coc(-c2ccccc2F)n1)c1ccc(C)cc1 | -32
55 | COc1ccc(Oc2cc(/C(=N/O)NC3CC(C)CC(C)(C)C3)ccn2)cc1 (stereo unspecified) | 14
56 | CC(C)(C)CN/C(=N\O)c1ccc(Oc2ccc3oc4ccccc4c3c2)nc1 | 8
57 | CCCN/C(=N\O)c1ccc(Oc2cc(C)cc(C)c2)nc1 | 20
58 | Cc1ccc(-c2nc(CNc3ccccc3C)co2)cc1 | -4
59 | O/N=C(\NCc1cccs1)c1cccnc1OCC1CCCCC1 | -4
60 | CC(C)COc1ncccc1/C(=N/O)NCc1ccco1 | 3
61 | CCC(C)(C)N/C(=N\O)c1ccc(C)nc1Oc1cc(Cl)ccc1Cl | 63
62 | O/N=C(\NC1CCc2ccccc21)c1ccc(Oc2c(F)c(F)cc(F)c2F)nc1 (stereo unspecified) | 19
63 | COc1ccc(N(C)Cc2coc(-c3ccc(C(F)(F)F)cc3)n2)cc1 | 2
64 | COCCN/C(=N\O)c1ccc(C)nc1Oc1ccc(SC)c(C)c1 | 98
65 | O/N=C(\NCc1ccccc1)c1cccnc1Oc1c(F)cccc1F | 3
66 | Cc1ccc(/C(=N/O)NCCC2CCCN2C)c(Oc2ccc3oc4ccccc4c3c2)n1 (stereo unspecified) | 13

Row | Structure (SMILES) | % inhibition [%]
67 | COc1cccc(Oc2ccc(/C(=N/O)Nc3ccc(C(C)C)cc3)cn2)c1 | -4
68 | C#CCNCc1coc(-c2ccc(Cl)cc2Cl)n1 | 3
69 | CCCCCC(C)NCc1coc(-c2ccccc2OCC)n1 (stereo unspecified) | 99
70 | CCOc1ccc(-c2nc(CN(CC)C(C)(C)C)co2)cc1 | 6
71 | Cc1cccc(Oc2ccc(/C(=N/O)NCC3CCCCC3)cn2)c1 | 36
72 | CCN(Cc1coc(-c2ccccc2Cl)n1)c1cccc2ccccc12 | -6
73 | Cc1ccc(-c2nc(CNC[C@@H]3CC[C@H]4C[C@@H]3C4(C)C)co2)cc1 | 99
74 | Cc1ccc(Oc2ncccc2/C(=N/O)NCc2cccs2)c2c1CCC2 | 99
75 | Cc1cn(Cc2coc(-c3cccc(F)c3)n2)c(-c2ccccc2)n1 | -9
76 | Oc1ccc(-c2nc(CN3CCc4ccccc4C3)co2)cc1 | 8
77 | Cc1ccc(/C(=N/O)NCC(C)C)c(Oc2cccc(C(C)C)c2)n1 | 3
78 | COc1ccccc1CN/C(=N\O)c1ccc(C)nc1Oc1ccc(Cl)cc1 | 3
79 | CC(C)c1ccc(Oc2ncccc2/C(=N/O)NCc2ccncc2)cc1 | 1
80 | O/N=C(/c1ccc(Oc2cccc3c2CCCC3)nc1)N1CCOCC1 | 15
81 | COc1cccc(-c2nc(CNc3ccc(C(C)=O)cc3)co2)c1 | 18
82 | Cc1ccc(Oc2ncccc2/C(=N/O)NCc2ccco2)c2c1CCC2 | -6
83 | N#CCCN(Cc1coc(-c2cccc(F)c2)n1)CC1CCCO1 (stereo unspecified) | -9
84 | Cc1ccc(/C(=N/O)N2C(C)CCCC2C)c(Oc2cccc(F)c2)n1 (stereo unspecified) | 15
85 | CCOc1ccc(-c2nc(CN3CCC(N4CCCCC4)CC3)co2)cc1 | 9
86 | CCN(CC)CCN(CC)Cc1coc(-c2cccs2)n1 | 1
87 | CN1CCCC1CCNCc1coc(-c2ccccc2Br)n1 (stereo unspecified) | 57
88 | COc1cccc(CN/C(=N\O)c2ccc(C)nc2Oc2cc(Cl)ccc2Cl)c1 | -48

Row | Structure (SMILES) | % inhibition [%]
89 | COc1ccc(CNCc2coc(-c3ccc(F)cc3)n2)cc1 | -33
90 | Cc1ccc(/C(=N/O)NC2CC(C)CC(C)(C)C2)c(Oc2cc(Cl)ccc2Cl)n1 (stereo unspecified) | 7
91 | Cc1ccc(/C(=N/O)N2CCN(c3ccccc3)CC2)c(Oc2ccc(F)cc2)n1 | 20
92 | c1csc(-c2nc(CNCCN3CCOCC3)co2)c1 | -8
93 | Cc1ccc(N2CCN(Cc3coc(-c4cccc(F)c4)n3)CC2)cc1C | -4
94 | O/N=C(\NC1CCCC1)c1cccnc1Oc1ccccc1F | 96
95 | CC(C)(C)COc1ncccc1/C(=N/O)n1ccnc1 | 30
96 | Cc1cn(/C(=N\O)c2ccc(C)nc2Oc2cccc(F)c2)cn1 | 0
97 | CCOC(=O)CC(C)NCc1coc(-c2ccc(Cl)cc2Cl)n1 (stereo unspecified) | -1
98 | COc1ccc(CN/C(=N\O)c2ccc(C)nc2Oc2cc(Cl)ccc2Cl)cc1 | 14
99 | CN(C)CCN(C)Cc1coc(-c2ccc(O)cc2)n1 | 7
100 | Cc1ccc(Oc2ccc(/C(=N/O)NC3CCCC3)cn2)c(C)c1 | 91
101 | CCN(Cc1coc(-c2cccc3ccccc23)n1)C(C)C | -1
102 | COc1ccc(-c2nc(CNC[C@@H]3CC[C@H]4C[C@@H]3C4(C)C)co2)cc1 | 97
103 | CCOc1ccc(-c2nc(CNC3C[C@H]4C[C@@H]([C@@H]3C)C4(C)C)co2)cc1 (stereo partly specified) | -5
104 | O/N=C(/c1cccnc1OCc1ccccc1F)N1CCN(c2ccc(F)cc2)CC1 | -19
105 | CC1CC(N/C(=N\O)c2cccnc2Oc2ccc(-n3cncn3)cc2)CC(C)(C)C1 (stereo unspecified) | 41
106 | O/N=C(\NCc1c(F)cccc1F)c1ccc(Oc2ccc(Cl)cc2)nc1 | 6
